Here are results for 40 molecules from ChEMBL document CHEMBL1157539, “Thousands of chemical starting points for antimalarial lead identification” (Nature, 2010).

Structures are written as SMILES.

As usually defined, the Inhibition is the percentage by which the read-out fell short of the control. Read a low Inhibition as a weak effect.

The test system of this experiment is Plasmodium falciparum. As to the kind of experiment: GSK_TCMDC: Inhibition of Plasmodium falciparum Dd2 in whole red blood cells, using parasite LDH activity as an index of growth. Test compounds present at 2uM. The experiment is classed as functional.
For `CCOC(=O)CNC(=O)N1CCN(C(=O)NCC(=O)OCC)CC1`, the Inhibition is given as 0%.

Take `Cc1[nH]c(C)c(C(F)(F)F)c(=O)c1-c1ccc(Oc2ccc(OC(F)(F)F)cc2)cc1`: the Inhibition stood at 96%.

Consider `COc1cccc(Nc2nc(NCCO)c3ccccc3n2)c1.Cl`, for which the Inhibition is listed as 88%.

With `COc1ccc(Cn2c(Nc3cccc(C(F)(F)F)c3)nc3cc(C(=O)NCCCN(C)C)ccc32)cc1Cl`, the Inhibition is listed as 3%.

`O=C(N[C@@H](CC1CCCCC1)C(=O)NC1CCCc2ccccc21)c1ccc(O)c(-c2cccc(C(F)(F)F)c2)c1` (stereo not given in full) yielded an Inhibition of 99%.

`CN(C)CCOc1cc(NC(=O)Nc2ccc(-c3ccccc3)cc2Cl)ccc1I` displayed an Inhibition of 93%.

Consider `OC(CNc1ccnc(Nc2ccccc2)n1)c1ccc(C(F)(F)F)cc1` (stereo not given), for which the Inhibition was 39%.

As for `O=C(Nc1ccc(Cn2ncc(N3CCCNCC3)c(Cl)c2=O)cc1)Nc1ccc(SC(F)(F)F)cc1.O=C(O)C(F)(F)F`, the Inhibition was 68%.

Molecule `COc1cccc(-c2cc(C(F)(F)F)n3ncc(C(=O)Nc4cc(Cl)ccc4O)c3n2)c1` registered an Inhibition of 99%.

With `Cl.Oc1ccc(-c2ccccc2)cc1CNC1CCCCC1`, the Inhibition was determined as 100%.

As for `Cc1[nH]n(-c2cccc(C(F)(F)F)c2)c(=O)c1-c1ccc(Cl)cc1`, the Inhibition is 25%.

In turn, `NC1CCCN(Cc2ccc(-c3cccc(-c4nc5ccccc5[nH]4)c3)cc2)C1.O=C(O)C(F)(F)F` (stereo not given) came in with an Inhibition of 26%.

In turn, `CCOC(=O)c1ccc(NC(=O)Nc2ccc(-c3ccc(-c4nc5cccc(C)c5[nH]4)s3)cc2)cc1` returned an Inhibition of 100%.

`COc1ccc2cc(CNCCCCCCNCc3ccc4cc(OC)ccc4c3)ccc2c1.CS(=O)(=O)O` registered an Inhibition of 92%.

Take `CCOC(=O)c1cc(C(=O)NCCCCN2CCC(c3ccc(CC)cc3OCC)CC2)ccc1-c1ccc(C(F)(F)F)cc1`: the Inhibition was determined as 71%.

`CN1CCCC1CCNc1ncc2c(-c3ccc(NC(=O)Nc4cc(C(F)(F)F)ccc4F)c(F)c3)nn(C)c2n1.O=C(O)C(F)(F)F` (stereo not given) registered an Inhibition of 90%.

`COc1cc2c(cc1OC)CN(CCc1ccc(NC(=O)c3cc4cc(Cl)ccc4[nH]3)cc1)CC2`: the Inhibition amounted to 6%.

`c1ccc(Oc2ccc(Nc3ccnc4cc(-c5cccc(CN6CCOCC6)c5)ccc34)cc2)cc1`: the Inhibition is 100%.

The molecule `COc1ccc(COc2c(OC)cc(Cc3cnc(N)nc3N)cc2OC)cc1` displayed an Inhibition of 23%.

For the molecule `O=C(O)C(F)(F)F.c1cc(CNCC2CCCO2)cc(-c2cccc(-c3nc4ccccc4[nH]3)c2)c1` (stereo not given), the Inhibition is 7%.

`Cc1ccc(-c2cc(C(=O)Nc3ccc(S(=O)(=O)N4CCCCC4)cc3)[nH]n2)c(O)c1` came in with an Inhibition of 92%.

`NCc1ccc(CNCc2ccc(-c3ccc(-c4nc5cc(F)ccc5[nH]4)cc3)cc2)cc1.O=C(O)C(F)(F)F` showed an Inhibition of 99%.

Molecule `Cl.O=c1cc(NCCCNCc2cc3ccccc3s2)[nH]c2ccccc12` yielded an Inhibition of 0%.

The molecule `CCc1n[nH]c(C(=O)Nc2cccc(N3CCCC3)c2)c1C` yielded an Inhibition of 52%.

As for `O=C(/C=C/c1ccc(Cl)c(Cl)c1)NCCCCCCN1CCCN(C(=O)Nc2cc(Cl)cc(Cl)c2)CC1`, the Inhibition was found to be 2%.

For the molecule `C=CCC1OC(=O)c2cc(OC)cc(OC)c21` (stereo not given), the Inhibition came to 100%.

`COc1cc2nc(N3CCC(CNC(=O)c4ccc(-c5ccc(C(F)(F)F)cc5)cc4)CC3)nc(N)c2cc1OC` displayed an Inhibition of 100%.

As to `CN(C)Cc1cccc(-c2cnc(N)c(-c3nc4cc(S(C)(=O)=O)ccc4[nH]3)c2)c1.O=C(O)C(F)(F)F`, the Inhibition is 61%.

On to `COc1ccc(CNCc2ccccc2)cc1-c1ccc(OC)c(S(=O)(=O)NCCN2CCCC2)c1.O=C(O)C(F)(F)F`, for which the Inhibition is 55%.

Consider `CCOc1c(CCNCCCCNCCc2ccc3ccccc3c2OCC)ccc2ccccc12.CS(=O)(=O)O`, for which the Inhibition was determined as 87%.

In turn, `NCc1ccc(-c2ccccc2CNC2CCN(Cc3ccccc3)CC2)cc1.O=C(O)C(F)(F)F` gave an Inhibition of 3%.

`O=C(Nc1ccc(Cl)cc1F)N[C@H]1CCN(CCCCCNC(=O)C2CC2c2ccc(Cl)c(Cl)c2)C1` (stereo not given in full) came in with an Inhibition of 0%.

Consider `O=C(Nc1ccc(C(F)(F)F)cc1)c1cccc(S(=O)(=O)NC2CCN(CC3CCCCC3)CC2)c1.O=C(O)C(F)(F)F`, for which the Inhibition is on record as 12%.

Take `CC(=O)Nc1ccc(C(=O)Nc2ccc(-c3cccc(-c4nc5ccccc5[nH]4)c3)cc2)cn1`: the Inhibition was 84%.

With `CN(C)CCOc1ccc(/C(=C(/CCCn2ccnc2)c2ccccc2)c2ccc(O)cc2)cc1`, the Inhibition was found to be 99%.

`CC(C)(C)N1CCC(N(Cc2ccc(-c3ccc(C(F)(F)F)cc3)cc2)C(=O)Cn2c(CCc3cccc(F)c3F)cc(=O)c3cccnc32)CC1.O=C(O)C(O)C(O)C(=O)O` displayed an Inhibition of 63%.

`Br.CC(C)c1ccc(OCCCON2C(=N)N=C(N)NC2(C)C)cc1` gave an Inhibition of 97%.

Take `Nc1nc(N)c2c(ccc3c2ccn3Cc2ccc(-c3ccccc3)cc2)n1`: the Inhibition is given as 93%.

`Nc1ncnc2nc(-c3ccc(F)cc3)cc(-c3ccc(NC(=O)c4ccccc4)cc3)c12` had an Inhibition of 97%.

Consider `COc1ccc2c(=O)c(I)c(C)[nH]c2c1`, for which the Inhibition was 96%.
